From PubChem
This is a sample that favours compounds with a hit; in the whole collection about 9.2% have one here.
ELG1 genotoxic = induces genotoxicity in HEK293T cells with luciferase-tagged ELG1; HEK293T ELG1-luciferase reporter, luminescence, 16 h; Potency, µM (highest dose often 46 µM), hits mostly activators; 330,000 compounds, 1.3% hits; note: nearly all actives have a fitted effect of over 60% in size
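Genotoxicity was scored as increased ELG1-luciferase reporter signal, measured by ONE-Glo luminescence (30 min, room temperature). Compound or vehicle exposure of the HEK293T reporter cells lasted 16 hr at 37°C.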
ELG1 DNA repair = inhibitors of ELG1-dependent DNA repair in HEK293T cells; HEK293T ELG1-luciferase reporter, luminescence, 16 h; DNA damage induced by 5-fluorouridine; Potency, µM (series often up to 46.1 µM), actives largely listed as inhibitors; 330,000 compounds, 2.3% hits; AID 504467; note: nearly all actives have a fitted effect of over 55% in size
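Luminescence from the luciferase reporter, measured 30 min after ONE-Glo reagent at room temperature, was the read-out. Beforehand, 2,000 cells per well were exposed for 16 hr at 37 °C to 5-fluorouridine together with compound or vehicle.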
FLuc counter = counter-screen for miR-21 project: firefly luciferase inhibitors or activators; 360,000 compounds, 6.9% hits; purified FLuc, Km substrates, luminescence inhibition; AID 588342; P08659; Potency, µM (top dose mostly 57.5 µM), usual class: inhibitors; note: nearly all actives have a fitted effect of over 55% in size
Target sequence (P08659 whole entry, looked up): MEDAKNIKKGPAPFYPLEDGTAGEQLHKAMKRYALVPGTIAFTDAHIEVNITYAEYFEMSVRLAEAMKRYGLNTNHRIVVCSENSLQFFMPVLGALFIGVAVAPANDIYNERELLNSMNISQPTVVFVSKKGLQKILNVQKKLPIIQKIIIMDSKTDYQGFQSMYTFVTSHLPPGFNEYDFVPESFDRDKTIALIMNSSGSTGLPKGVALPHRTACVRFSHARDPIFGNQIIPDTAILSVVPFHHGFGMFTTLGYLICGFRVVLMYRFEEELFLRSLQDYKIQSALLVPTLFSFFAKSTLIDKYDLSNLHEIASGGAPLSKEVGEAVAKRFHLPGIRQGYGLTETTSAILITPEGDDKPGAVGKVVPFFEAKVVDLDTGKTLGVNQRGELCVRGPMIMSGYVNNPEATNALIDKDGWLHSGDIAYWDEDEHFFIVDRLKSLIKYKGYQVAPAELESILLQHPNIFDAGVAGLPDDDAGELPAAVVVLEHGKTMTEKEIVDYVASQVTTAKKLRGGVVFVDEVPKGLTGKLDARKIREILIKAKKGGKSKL
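Purified P. pyralis luciferase, 10 nM final, with Km-level 10 uM D-luciferin and 10 uM ATP in 50 mM Tris acetate pH 7.5, 10 mM Mg acetate, 0.01% Tween-20, 0.05% BSA; 6-point qHTS titration about 60 µM downward; luminescence read.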
SMN2 splice enh = enhancers of SMN2 splice variant expression; HEK293 SMN2-luciferase splicing reporter, luminescence, 30-36 h; Potency, µM (highest dose often 46.1 µM), most hits filed as activators; 210,000 compounds, 2.8% hits; note: nearly all actives have a fitted effect of over 55% in size
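qHTS luciferase splicing reporter: luminescence rises when SMN2 exon 7 is included in transfected HEK293 cells. Compound exposure lasted 30-36 h at 37C, with 4.5 mM final sodium butyrate as control, followed by a ONE-Glo read.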
Rab9 prom act = activators of Rab9 promoter | Huh7 Rab9 promoter-luciferase reporter, luminescence, 24 h | AID 485297 | Potency, µM (series often up to 9.22 µM), hits mostly activators | 320,000 compounds, 2.8% hits; note: nearly all actives have a fitted effect of over 60% in size
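Stable Rab9-luc Huh7, 1500 cells/well, 2 h settle; cmpd in DMSO, 24 h, 37 °C/5% CO2; luciferase reagent 10 min RT; luminescence.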
NPC1 prom act = activates the NPC1 promoter | Huh7 NPC1 promoter luciferase reporter, 24 h | Potency, µM (highest dose often 9.22 µM), usual class: activators | AID 485313 | 320,000 compounds, 2.4% hits; note: nearly all actives have a fitted effect of over 60% in size
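In 1536-well qHTS, Huh7 cells harboring an NPC1 promoter–luciferase construct received compound for 24 h; activation was quantified by luminescence following luciferase reagent addition.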
Each line names hits and unclear results; the compound was inactive in the other large screens. Calls come from the whole dose curve; as a rule, active = well fitted curve in the direction sought with a large enough effect; inconclusive = small, poorly fitted or top-dose-only effect, or another doubt; inactive = no such curve, though single readings can be large; an effect the other way counts as inactive or inconclusive.

COC(=O)/C(=C\c1cc(OC)c(OC)c(OC)c1)c1nc2ccccc2[nH]1	ELG1 DNA repair inconclusive, FLuc counter inconclusive
COc1ccc(C2=C(N)c3ccccc3C2=O)cc1	ELG1 genotoxic 13µM, ELG1 DNA repair inconclusive, FLuc counter 11µM, SMN2 splice enh inconclusive, Rab9 prom act 4.5µM, NPC1 prom act 4.5µM
O=C1CC(NS(=O)(=O)c2cccs2)CN1c1ccccc1 (stereo not given)	none (no result: SMN2 splice enh)
COc1ccc(-n2cc(CNCCN3CCOC3=O)c(-c3ccccc3Cl)n2)cc1	FLuc counter 17µM (no result: SMN2 splice enh)
CC1CN(C(=O)c2cc(S(=O)(=O)N3CCCCC3)ccc2Cl)CC(C)O1 (stereo not given)	none (no result: SMN2 splice enh)
CSCCC(NC(=O)COc1ccccc1)C(=O)NCCOc1ccc(C)cc1 (stereo not given)	none (no result: SMN2 splice enh)
c1csc(-c2ccc3ccccc3n2)c1	ELG1 genotoxic inconclusive, ELG1 DNA repair inconclusive, FLuc counter 7.6µM, Rab9 prom act inconclusive, NPC1 prom act inconclusive
Cn1c(C(=O)NCc2ccc3c(c2)OCO3)cc2sccc21	none
CC1CCN(Cc2nc(-c3ccccc3)no2)CC1	ELG1 genotoxic 5.17µM, ELG1 DNA repair inconclusive, FLuc counter 12µM, Rab9 prom act 2.82µM, NPC1 prom act 2.82µM (no result: SMN2 splice enh)
Nc1n[nH]c(N)c1N=Nc1cccc(F)c1	FLuc counter 24µM
O=C(Nc1ccccc1)N(O)c1ccc(Cl)cc1	ELG1 genotoxic inconclusive, ELG1 DNA repair inconclusive, FLuc counter 12µM, SMN2 splice enh inconclusive, Rab9 prom act 3.55µM, NPC1 prom act inconclusive
CC(=O)Nc1ccc(S(=O)(=O)N2CCC(c3nc4ccccc4[nH]3)CC2)cc1	none
CC(C)=C(NC(=O)c1ccccc1)C(=O)N/N=C/c1ccc(O)cc1	ELG1 DNA repair inconclusive, FLuc counter 17µM
COCCn1cnnc1SCC(=O)Nc1ccc(N2CCCCC2)cc1	ELG1 DNA repair inconclusive, FLuc counter 19µM (no result: SMN2 splice enh)
CCc1ccc(/C=C(\C)C(=O)c2c(C)cc(C)[nH]c2=O)cc1	ELG1 DNA repair inconclusive
COCC1CCN(C(=O)C2CCC(=O)N(C3CCCC3)C2)CC1 (stereo not given)	ELG1 DNA repair inconclusive (no result: SMN2 splice enh)
CC1(C(=O)OCc2cc(=O)n3cc(Br)ccc3n2)CC1(Cl)Cl (stereo not given)	ELG1 genotoxic 12µM, ELG1 DNA repair inconclusive, FLuc counter 13µM, SMN2 splice enh inconclusive, NPC1 prom act 3.2µM
O=C(CN1Cc2ccccc2C1=O)Nc1ccc2c(c1)OCCO2	ELG1 DNA repair inconclusive, FLuc counter 24µM, Rab9 prom act inconclusive (no result: SMN2 splice enh)
CC(C)c1ccc(NC(=S)NC2CCCCCC2)cc1	ELG1 genotoxic inconclusive, ELG1 DNA repair inconclusive, FLuc counter 17µM, SMN2 splice enh 13µM, Rab9 prom act inconclusive, NPC1 prom act inconclusive
CCN(CC(=O)Nc1c(F)cccc1F)C(=O)CCc1nc2cc(S(=O)(=O)N3CCOCC3)ccc2n1C	none (no result: SMN2 splice enh)
COC(=O)N1CCC2(CC1)CN(c1ccccn1)C2	none (no result: ELG1 genotoxic, ELG1 DNA repair, FLuc counter, Rab9 prom act, NPC1 prom act)
Cc1ccc(-n2cc(CNCCn3nc(C)cc3C)c(-c3ccc(F)cc3)n2)cc1	ELG1 DNA repair inconclusive, FLuc counter 27µM (no result: SMN2 splice enh)
COc1ccccc1C1CC(c2ccccc2)=NN1C(=S)Nc1ccccc1 (stereo not given)	none
CCN(CC)S(=O)(=O)c1cccc(-c2nnc(SCc3nnc(-c4cccs4)o3)n2N)c1	ELG1 DNA repair 21µM
COc1ccc(C(=O)/C=C2/Sc3cc4c(cc3N2C)OCO4)cc1	ELG1 genotoxic inconclusive, ELG1 DNA repair inconclusive, FLuc counter inconclusive, Rab9 prom act inconclusive (no result: SMN2 splice enh)
Cc1cc(C(=O)COC(=O)COc2ccccc2C#N)c(C)n1CC1CCCO1 (stereo not given)	ELG1 DNA repair inconclusive, FLuc counter 3µM (no result: SMN2 splice enh)
Cc1cc(C)c(C(=O)/C=C/c2cccs2)c(=O)[nH]1	ELG1 DNA repair inconclusive
O=C(Nc1cccc(C(F)(F)F)c1)c1c(O)c2ccccc2[nH]c1=O	none (no result: SMN2 splice enh)
O=C(CSc1nc2c([nH]c3ccccc32)c(=O)n1-c1ccccc1)N1CCCc2ccccc21	none (no result: ELG1 genotoxic, ELG1 DNA repair, SMN2 splice enh, Rab9 prom act, NPC1 prom act)
CCOC(=O)Cc1cc(=O)n2[nH]c(-c3ccccc3)cc2n1	ELG1 DNA repair inconclusive, FLuc counter inconclusive
COc1cc2ccccc2cc1C(=O)Nc1ccccc1N1CCN(S(C)(=O)=O)CC1	none (no result: ELG1 genotoxic, ELG1 DNA repair, Rab9 prom act, NPC1 prom act)
CC(=O)Nc1ccc(NC(=O)c2cc(=O)c3cc(C)c(C)cc3o2)cc1	FLuc counter 2.7µM (no result: SMN2 splice enh)
Cc1ccc(NC2=CC(=O)C(=O)c3ccccc32)cc1	ELG1 DNA repair inconclusive, FLuc counter 10.7µM, SMN2 splice enh inconclusive
